Screens: PubChem, National Center for Advancing Translational Sciences (NCATS)
TDP1 cell CPT: DT40-hTDP1 cell growth loss with CPT | Potency, µM (doses to about 46.2 µM), inactives show top-dose activity change, negative = growth inhibition, most hits filed as inhibitors | 420,000 compounds, 12% hits | AID 686979 | chicken DT40 Tdp1-/-;hTDP1 cells + 20 nM CPT, ATP luminescence, 48 h; further: on the % scale 0 is the no-effect control and ±100 the full control effect; nearly all actives have a fitted effect of over 55% in size
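Chicken DT40 Tdp1-/- cells stably complemented with human TDP1 were seeded at 400 cells/well in medium containing 20 nM camptothecin, exposed to pin-transferred compounds, and grown at 37 °C for at least 48 hr. Viability was read as ATP luminescence.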
TGFb SMAD3 inh: inhibitors of TGF-b signaling; HepG2 CAGA-GFP TGF-b/SMAD3 reporter, GFP fluorescence, 18 h; TGF-beta stimulated, 500 pg/mL final; Potency, µM (top dose mostly 46.1 µM), without a hit: at the highest dose activity, negative = inhibition, hits mostly inhibitors; 410,000 compounds, 1.2% hits; further: on the % scale 0 is the no-effect control and ±100 the full control effect; nearly all actives have a fitted effect of over 65% in size
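Per well, imaged GFP fluorescence of HEPG2 CAGA-GFP cells gives the signal; cells get compound, then TGF-beta (500 pg/mL final), 18 h at 37 degrees C; %Activity versus -TGF-beta and +DMSO controls.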
HT1080 IDH1KD tx: kills HT-1080 cells with IDH1 knockdown. HT-1080 IDH1 knockdown viability, ATP luminescence, 48 h. Potency, µM (highest dose often 46.1 µM), for inactives: top-dose activity, negative = toxicity, actives largely listed as cytotoxic. 360,000 compounds, 2% hits;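 further: 0% = DMSO wells and -100% = cell-free medium wells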
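Luminescent ATP read-out (CellTiter-Glo, 10 min at room temperature) after 48 h compound exposure at 37 °C gave viability of IDH1-knockdown HT-1080 cells. Activity was normalised to DMSO and cell-free wells, then fitted as concentration-response curves.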
HepG2 tox: HepG2 cytotoxicity, counter-screen for TGF-b inhibitors; HepG2 CAGA-GFP viability, ATP luminescence, 18 h; Potency, µM (series often up to 46.1 µM), for the others: at the top dose activity change, negative = cytotoxicity, actives largely listed as cytotoxic; 410,000 compounds, 0.76% hits; AID 588856
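CellTiter-Glo luminescence gave cytotoxicity after 18 hours at 37 degrees C. The cells were HepG2 CAGA-GFP in 1% FBS DMEM, stimulated with 500 pg/mL TGF-beta after compound addition. %Activity was normalised to no-cell wells (complete cell-killing) and DMSO (no toxicity), and curves were fitted and classified.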
HT1080-NT tox: kills 2HG-producing HT-1080-NT fibrosarcoma cells; HT-1080-NT fibrosarcoma viability, CellTiter-Glo ATP luminescence, 48 h; Potency, µM (titrated, usually from 46.1 µM), without a hit: at the top dose activity, negative = less viability, usual class: cytotoxic; 360,000 compounds, 1.6% hits;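 further: NT is the 2HG producing partner of a matched IDH1 knockdown line; 0% = DMSO-treated cells and -100% = media-only wells without cells; nearly all actives have a fitted effect of over 55% in size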
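Fibrosarcoma NT cells, 750 per well in 5% FBS RPMI, were exposed to compound for 48 hours. Viability: CellTiter-Glo luminescence.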
TDP1 cell noCPT: qHTS for Inhibitors of human tyrosyl-DNA phosphodiesterase 1 (TDP1): qHTS in cells in absence of CPT. 420,000 compounds, 15% hits. Potency, µM (series often up to 46.2 µM), inactives show at the top dose activity change, negative = growth inhibition, most hits filed as inhibitors. DT40 Tdp1-/- hTDP1 cells, no CPT, ATP luminescence, 48 h; further: on the % scale 0 is the no-effect control and ±100 the full control effect; nearly all actives have a fitted effect of over 55% in size
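Chicken DT40 Tdp1-/- cells complemented with human TDP1, screened without camptothecin (DMSO vehicle only), 400 cells/well. Compounds pin-transferred, cells incubated at 37 °C for at least 48 hr. Growth read as ATP-dependent luminescence (CellTiter-Glo, 30 min at RT).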
* hit, by the source's call; ? = inconclusive; . = not tested or not shown; ! = not active in a repeat; [ ] = another dose, or the depositor's remark. A selection: hits, their analogues and other compounds. The true share with any hit is near 17%. The call rests on the fitted dose curve; in most records, active means well fitted curve in the direction sought with a large enough effect; inconclusive means small, poorly fitted or top-dose-only effect, or another doubt; inactive means no such curve, though single readings can be large; an effect the other way counts as inactive or inconclusive. Potency means the concentration at half of the fitted maximal effect.

SMILES | TDP1 cell CPT | TGFb SMAD3 inh | HT1080 IDH1KD tx | HepG2 tox | HT1080-NT tox | TDP1 cell noCPT
CCN1C(=O)CC(CC(=O)N2CCCCC2c2nccs2)(c2ccccc2C)C1=O (centres undefined) | -2.2%[9.04 µM] | . | . | . | . | -12.3%
CCOC(=O)C1CCN(C(=O)Cn2nc(CC)n3cccc3c2=O)CC1 | ? | 12.9% | 6.5% | 1.1% | -0.2% | ?
Cc1nc(C)c(C(=O)NCc2nc(-c3cccc(NC(=O)c4ccccn4)c3)oc2C)s1 | 3.26µM* | . | . | . | . | 2.91µM*
O=c1oc2ccccc2c2c1nc(C(F)(F)F)n2-c1ccccc1 | 22.2% | -3.5% | 8.7% | -8.1% | 9.1% | 1.2%
COc1ccc(CN2CCN(c3nc4ccccc4s3)CC2)cc1 | ? | -0.9% | 17.0% | -3.7% | 23.5% | ?
c1ccc(CN2CCN(c3nc4ccccc4n4cnnc34)CC2)cc1 | 13µM* | -5.8% | -5.6% | 1.0% | 0.0% | ?
CCCN1C2=C(C(=O)CC(C)(C)C2)C(c2ccc(F)cc2)C2=C1c1ccccc1C2=O (centres undefined) | 20µM* | -7.6% | 6.9% | 3.6% | 2.1% | ?
NC(=O)/C=C\C(=O)Nc1cccc(C(F)(F)F)c1 | 5.17µM* | ? | 10µM* | -33.8% | ? | 20.6µM*
COc1ccc(Nc2nc(-c3ccncc3)nc3ccccc23)cc1 | 20.6µM* | -8.3% | -2.3% | -29.9% | -25.0% | 10.3µM*
CCOC(=O)c1cnc2ccccc2c1Nc1cc(C(=O)O)ccc1C | 6.6% | -19.1% | 7.7% | -8.7% | 20.6% | -12.6%
COc1ccccc1NC(=O)CSc1nnnn1-c1ccc(F)cc1 | -8.3% | 2.1% | -1.8% | 9.6% | -2.9% | -23.9%
C[C@@H]1CN([C@@H](C)CO)C(=O)CCCn2nncc2CO[C@H]1CN(C)S(C)(=O)=O | -15.8% | 0.6% | -7.5% | 0.5% | -4.9% | ?
CCCc1cc(=O)oc2cc(OCC(=O)NCC(O)c3ccccc3)ccc12 (centres undefined) | -11.3% | 0.6% | 4.9% | 3.4% | -1.8% | ?
COc1ccccc1CCNC(=O)c1ccc2c(c1)c(C)c(C)n2C | 7.31µM* | ? | . | -31.2% | . | 7.31µM*
COc1cccc(Nc2nc(NCCO)c3ccccc3n2)c1 | 4.61µM* | 12.6µM* | ? | -36.4% | ? | 20.6µM*
COc1ccc(CN2[C@@H](CC(C)=O)c3cc(C(F)(F)F)ccc3S2(=O)=O)cc1 | 15.8µM* | -23.7% | 0.0% | -18.2% | 7.5% | 20.6µM*
Cc1ccc(NC(=O)CSC(C)C(=O)OCc2cc(=O)oc3cc(O)ccc23)cc1 (centres undefined) | -11.5% | -0.5% | 6.4% | -10.6% | -1.1% | -26.6%
CCCn1c(N)c(C(=O)CSc2nc(C)cs2)c(=O)n(C)c1=O | ? | 0.4% | -13.2% | -26.3% | -9.0% | 11.6µM*
CC1Nc2ncnc(N3CCN(c4ccccc4)CC3)c2N(Cc2ccccc2)C1=O (centres undefined) | ? | 17.6% | -6.2% | 10.8% | -6.7% | 16.4µM*
CCCSC(=S)c1c(C)[nH]n(-c2ccccc2)c1=O | 20.6µM* | 0.0% | 13µM* | -57.0% | ? | 16.4µM*
CCOC(=O)c1nn(-c2cccc(C)c2)c2nnc(Cc3ccc(C)cc3)c(=O)n12 | -1.1% | -22.4% | -0.3% | 1.7% | 12.9% | -2.3%
COc1ccc(-c2cnc(SCC(=O)Nc3nc(C(C)(C)C)cs3)n2Cc2ccco2)cc1 | ? | ? | ? | -10.5% | ? | 20.6µM*
COC(=O)CSc1nc(-c2ccccc2)nc2ccccc12 | -13.3% | -1.1% | 6.5% | 3.8% | -1.7% | -17.2%
CCOC(=O)C1=CN(Cc2cccc(F)c2)S(=O)(=O)N(CC)C1c1ccccc1 (centres undefined) | ? | ? | -0.1% | -19.2% | 0.2% | ?
Cc1ccc(NC(=O)c2ncn(CC(=O)NCc3ccccc3)n2)cc1C | -13.6% | -4.5% | 6.0% | -1.5% | 9.2% | -19.4%
SMILES | TDP1 cell CPT | TGFb SMAD3 inh | HT1080 IDH1KD tx | HepG2 tox | HT1080-NT tox | TDP1 cell noCPT
CCN1CCN(CCNC(=O)c2ccc3c(c2)N(Cc2ccc(F)cc2)C(=O)/C(=C/c2ccccc2)S3)CC1 | 11.6µM* | ? | 5.17µM* | -185.4% | 6.51µM* | 8.2µM*
COC(=O)CN1C(=O)C2(C(C#N)=C(N)Oc3n[nH]c(-c4cccs4)c32)c2ccccc21 (centres undefined) | 6.8% | -6.5% | 10.3% | -0.4% | -2.0% | -21.6%
CC1CCN(C(=O)c2[nH]cnc2C(=O)Nc2cccc(Cl)c2)CC1 | ? | 12.8% | -8.4% | 26.4% | -3.5% | ?
CCCCOc1ccc2c(C)cc(=O)oc2c1OCCCC | 16.4µM* | -24.9% | 3.5% | -16.4% | 3.9% | 25.9µM*
O=c1c(-c2ccccc2)nc2cncnc2n1Cc1ccc(F)cc1 | ? | . | . | . | . | 20.6µM*
COc1cc(O)c(C(=O)CC(=O)c2ccncc2)c(OC)c1 | -12.7% | 4.3% | 6.7% | -0.2% | 5.0% | -4.5%
Cc1ccc(CSC2=Nc3ccccc3C3=NC(CCC(=O)N4CCN(c5ccccc5)CC4)C(=O)N23)cc1 (centres undefined) | 20.6µM* | -21.9% | . | -26.7% | . | 20.6µM*
Cn1c(CCNC(=O)c2ccco2)nc2ccccc21 | -0.6% | 0.0% | 7.0% | -17.0% | -0.8% | -7.4%
O=C(O)c1ccccc1C(=O)Nc1ccc(Br)c2cccnc12 | -1.9% | 4.3% | 11.0% | -22.6% | -6.3% | -9.4%
COc1ccccc1/C=C/C(=O)OCC(=O)NCCC1=CCCCC1 | -4.6% | -1.9% | 13.0% | 18.2% | 7.1% | -8.5%
COc1c(C)cc(Br)cc1C(=O)Nc1ccccc1N1CCN(C(=O)c2ccccc2)CC1 | ? | 1.4% | 29.1% | 4.3% | 15.4% | 14.6µM*
